Measured values reported in the supplement of paper PMC6555819.

Key:
Assay in all cases: PBM binding z-score (relative to random genomic background probes); higher = stronger binding; sequences stand for … in GC…GCGATTGACAGCGTAGAATGAAGG
[1] = system: RARb homodimer (NR concentration 270 nM)
Summary of the method: (§1)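 Probes were double-stranded and carried 34-nt variable regions with direct-repeat seeds, single-nucleotide variants, half-site ablations and random human genomic background sequences, printed on custom Agilent 4×180K protein-binding microarrays. Arrays were incubated 1 h with ligand-free nuclear receptor dimers in PBS pH 7.4, 2% milk, 0.02% Triton X-100, 1 mM DTT, 0.2 mg/mL BSA and 0.4 mg/ml salmon testes DNA. Antibodies against each partner (one per run) detected binding, and scanned fluorescence was regression-normalized. Binding z-scores use the random background probes as reference.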

[2] = system: RARg:RXRa (NR concentration 270 nM, RXRa partner concentration 90 nM)
Summary of the method: as §1

[3] = system: RARg homodimer (NR concentration 270 nM)
Summary of the method: as §1

[4] = system: RXRa DBDmut IVT, anti-RXR (DBD mutation: RXRa K156A/R161A, NR concentration 90 nM)
Summary of the method: as §1

[5] = system: RXRa homodimer (NR concentration 180 nM)
Summary of the method: as §1

[6] = system: THRa:RXRa (NR concentration 90 nM, RXRa partner concentration 90 nM)
Summary of the method: as §1

[7] = system: THRa homodimer (NR concentration 90 nM)
Summary of the method: as §1

[8] = system: VDR homodimer (NR concentration 270 nM)
Summary of the method: as §1

Sequence | PBM binding z-score [1] | PBM binding z-score [2] | PBM binding z-score [3] | PBM binding z-score [4] | PBM binding z-score [5] | PBM binding z-score [6] | PBM binding z-score [7] | PBM binding z-score [8]
GTACCAAGGTGAATAGGTCGTTGAAGAGTAGGCG | 2.13 | 2.81 | 1.45 | -0.183 | 1.9 | 1.91 | 0.593 | 0.198
TCTTGTAGATTAAAGGTTAAGAAAGCCGAAGCCT | 1.05 | 1.04 | 0.588 | 0.892 | 1.99 | 1.09 | -0.228 | 0.123
GCTGCTAGGTCAACTGATGATCAGCTAAAGCTCG | 3.3 | 4.46 | 5.15 | 1.46 | 2.75 | 2.85 | 0.808 | -0.0271
ACTATTAGTTGACACGAGGGCAACCGATAGGTTG | 1.76 | 1.56 | 1.34 | 0.816 | 1.22 | 3.07 | 0.699 | 1.07
TCTAGTTGGTCATAGGTCACACACTCGAAATGCG | 3.67 | 4.2 | 3.58 | 1.63 | 4.58 | 2.68 | 1.47 | 1.63
CCGAGTGGGGCATAAGGTTACCATAAGCCAGCCC | 1.32 | 1.46 | 0.809 | -0.545 | 1.22 | 2.01 | 1.09 | 0.036
TTACCAAGGTGATCTGAGGTCGTTGATCCAACTC | 1.63 | 0.881 | 0.757 | 0.903 | 1.37 | 4.77 | 2.67 | 2.96
TCTTGTAGATCACTAGAGGTTAAGAAAGTGCGCT | 1.33 | 0.919 | 0.66 | 0.477 | 1.6 | 2.43 | -0.317 | 0.162
CGTAGCAGGCCAATCTGGGTCACTCAAGGCTTGA | 1.95 | 0.96 | 1.26 | 0.317 | 0.616 | 3.65 | 0.645 | -0.295
TAGCCTAGGTCATTCTGGGGCCAGTATAGAAAGC | 2.94 | 4.85 | 3.81 | 1.87 | 2.52 | 3.62 | 0.956 | 1.11
TATACAGGGTCAAAGGCCTGAGTACGAATGTCGA | 3.17 | 5.49 | 4.87 | 2.89 | 6.3 | 3.28 | 0.678 | 3.41
CCGACTGGGGCAAAGGTTACCAAACTCAGTACGA | 2.24 | 3.53 | 1.67 | -0.134 | 3.74 | 1.98 | -0.144 | 0.318
ATCGAAAGGTCGGGGTGAGTATAGAGAAAGGGAA | 2.88 | 3.7 | 3.63 | 1.78 | 3.77 | 3.06 | 1.35 | 1.52
AATTCAGGGTCATCGTAGGCCAGAGTACGCACAG | 3.87 | 6.21 | 5.46 | 3.82 | 7.13 | 4.78 | 2.24 | 4.01
GCGACTGCGGCATCAGCAGGTTACCATAACTTAA | 0.0981 | -0.378 | -0.604 | -0.332 | 0.0443 | 0.0329 | 0.0125 | -0.566
GCTATTAGTTGAGAGGGCAACCGAATGATTCTCG | 1.14 | 0.913 | 1.01 | 0.884 | 0.882 | 0.555 | -0.117 | 0.435
ATCTCTAGGTAAAGTTCAGTGAAAGATCGATAGA | 2.65 | 2.18 | 2.77 | 1.72 | 1.42 | 1.24 | 0.317 | 2.53
CAAACTAGGTCAGAGAGGTCAAAGTCCGTGCGTA | 5.19 | 6.39 | 6.79 | 2.74 | 7.07 | 4.43 | 2.45 | 6.12
TCGTATAGGTAAAGGTGAAAGTCGAACGATATGA | 1.77 | 1.52 | 1.35 | 0.714 | 2.12 | 1.24 | -0.212 | 0.0316

Sequence | PBM binding z-score [1] | PBM binding z-score [2] | PBM binding z-score [3] | PBM binding z-score [4] | PBM binding z-score [5] | PBM binding z-score [6] | PBM binding z-score [7] | PBM binding z-score [8]
ATACCAAGGTGATCGTTAGGTCGTTGATACTAAC | 1.02 | 0.983 | 0.72 | 0.203 | 0.459 | 2.26 | 1.49 | 0.472
CATCCAAGGTCAAGGTCAGTGAAAGAGACTCGAA | 5.3 | 6.9 | 7.48 | 3.81 | 6.28 | 4.48 | 3.62 | 3.23
CCTAGTTGGTGAAGGTCACACACGCTATAGGTAC | 4.26 | 4.01 | 4.06 | 1.36 | 3.65 | 2.89 | 1.2 | 2.3
CCTGCTAGGTCAATGGTTAGCTAAAGCAGCTCGC | 2.6 | 3.3 | 3.9 | 1.65 | 1.78 | 2.11 | 0.48 | -0.158
TCTCGGAGGACATGAAAGGTCAGAGCTCGACATC | 4.53 | 4.22 | 4.21 | 1.18 | 3.67 | 3.34 | 0.586 | 0.768
GGAACGAGGGCTAAGTTGATAGCATCTGTCGACG | -0.586 | -0.0723 | 0.11 | 0.186 | -0.114 | -0.638 | -0.828 | -0.365
CCTTACGGGTCACTGACAGGTTATCGCATTTGGA | 3.3 | 5.91 | 4.66 | 1.9 | 5.05 | 3.02 | 0.17 | 0.982
CCAACTGGGGCATAAGGTTACCATAAGCCAGCCC | 1.68 | 1.52 | 1.12 | -0.33 | 1.24 | 1.97 | 1.29 | 0.0835
CGAACTAGGTCAAGGACAGTGAGTCTCCGCACGC | 3 | 3.43 | 4.13 | 1.02 | 2.28 | 3.1 | 1.85 | 0.408
TCTTGTAGATTAGCAGGTTAAGAAAGCTGGCCAA | 0.292 | -0.0657 | -0.174 | 0.682 | 0.386 | 0.458 | -0.511 | -0.173
TCTCGGAGGACACGAAGGCCAGAGCTTTCCAGAG | 1 | 0.605 | 1.84 | 0.482 | 0.00493 | 1.43 | 0.215 | -0.212
CTCGAAAGGCCGTGCTCAGGTGAGTATACCAAAC | 0.384 | 0.136 | 0.46 | 0.0515 | -0.297 | 1.61 | 0.381 | -0.249
TGAATGAGCTTATAAGATCAGGGAACGTTGCAAA | -1.21 | -0.305 | -0.288 | -1.2 | -0.211 | -0.371 | -1.18 | -0.577
CCTTACGGGTCACTCCAGGTTATCGCATCGGAGT | 3.25 | 4.44 | 4.23 | 1.07 | 4.36 | 5.13 | 0.863 | 1.57
AAAGACAGGTGATGAAGGTAACTCAGGCTATCAT | 0.516 | 0.231 | 0.563 | -0.304 | 0.572 | 1.23 | 0.466 | 0.111
TCATATAGGTAAATACTAGGTGAAAGTCCGATCT | 0.493 | 0.573 | 0.709 | 1.89 | 1 | 1.49 | 0.718 | 0.521
CCTATTAGTTGACCAGAAGGGCAACCGAAGCTCG | 1.88 | 1.45 | 0.985 | 0.633 | 0.786 | 0.606 | 0.383 | 0.595
ACTATTAGTTGACTTAGGGCAGCCGATACGACGC | 0.54 | 0.527 | 0.729 | 0.712 | 0.378 | 0.635 | 0.246 | 0.0585
AATGCAGGGTCATCGTAGGCCAGAGTACGCACAG | 3.56 | 5.5 | 4.83 | 3.37 | 6.16 | 4.6 | 0.92 | 3.45

Sequence | PBM binding z-score [1] | PBM binding z-score [2] | PBM binding z-score [3] | PBM binding z-score [4] | PBM binding z-score [5] | PBM binding z-score [6] | PBM binding z-score [7] | PBM binding z-score [8]
TCTCGGCGGACACGAAGGTCAGAGCTTTCCAGAG | 2.83 | 2.03 | 2.17 | 0.141 | 1.28 | 1.16 | -0.151 | 0.187
TAGCCTAGGTTATTCAGGGGCCAGTATAGAAAGC | 0.985 | 3.15 | 0.714 | -0.074 | 0.459 | 1.93 | -0.239 | -0.459
CCTACTGGGCGATCAGGTCATTGATATCAACGTT | 2.23 | 1.35 | 1.37 | 0.269 | 1.02 | 2.74 | 2.18 | 1.53
ATCTCTAGGTAAAAGTTCAGTGGATCCCGAGGAT | 2.32 | 2.02 | 2.08 | 0.861 | 1.53 | 1.2 | 0.272 | 1.72
TCGAGGAGGTTACCAATGGGGCATTCAGCTTTCT | 1.69 | 2.85 | 1.13 | 0.716 | 1.83 | 1.06 | -0.297 | 0.112
ATATGTAGGGTACATCCGGGTCATTCAGGCTATG | 2.84 | 2.44 | 1.86 | 2.66 | 2.64 | 3.83 | 2.45 | 5.83
TCTCGGAGGACACGCAAGGTCAGAGCTCGACATC | 3.96 | 3.16 | 3.84 | 1.23 | 2.01 | 4.25 | 2.64 | 1.06
TTTCCAAGGTGAAGGTCGTTGATCCCTCTGTAGA | 2.06 | 1.51 | 1.29 | 0.389 | 1.95 | 2.94 | 1.8 | 1.37
ACAGACAGGTGAGTGAAGGTAACACAGCTGGACG | 0.48 | 0.416 | 0.789 | -0.436 | 0.647 | 1.87 | -0.183 | -0.21
ATATGTAGGTTAAGTGTCATTCAGGTTGGTTCGC | 2.02 | 1.53 | 1.47 | 1.1 | 1.9 | 1.58 | 1.08 | 1.53
TCATATAGGTAAATGCTATGTGAAAGTCCGATCT | -0.22 | 0.473 | 0.452 | 1.17 | 0.894 | 0.0535 | 0.0976 | 0.435
ATCTCTCGGTAACAAGTTCAGTGAAAGAGAGGAC | 1.84 | 0.867 | 1.2 | 0.226 | 0.539 | 0.976 | 0.753 | 2.29
TCGAGTAGGTTACGGGCATTCAGAATGGCGTCGA | 0.362 | 0.594 | 0.594 | -0.00223 | 0.855 | 0.116 | -0.913 | -0.716
CCTACTGTGCCATCAGGTCATTGATATCAACGTT | 2.98 | 2.18 | 1.93 | 1.69 | 1.53 | 3.64 | 3.95 | 2.39
CCTAGTAGGCCAATCTGGGTCACTCAAGGCTTGA | 2.52 | 1.43 | 1.67 | -0.0412 | 0.813 | 3.89 | 0.525 | -0.107
CTCGAAAGGTCGTGCCCAGGTGAGTATACCAAAC | 2.89 | 5.31 | 3.78 | 1.72 | 5.09 | 3.87 | 0.947 | 1.31
CGTATTAGTTGACCATAAGGGCAACCGAAGCTCG | 2.04 | 1.2 | 0.883 | 0.244 | 0.743 | 1.83 | 1.15 | 0.668
TAGGCTAGGTCATTCAGGGGCCAGTATAGAAAGC | 3.57 | 6.42 | 4.85 | 1.71 | 3.26 | 3.7 | 0.658 | 1.95
